In the library only some 9.3% were active in any assay of this set; here they are far more common.
FLuc counter: counter-screen for miR-21 project: firefly luciferase inhibitors or activators; actives 6.9% (n = 360,000); AID 588342; P08659; Potency, µM (highest dose often 57.5 µM), for inactives: at the top dose activity change, negative = inhibition, hits mostly inhibitors; purified FLuc, Km substrates, luminescence inhibition;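 further: plate controls were vehicle for no effect and reference inhibitor for full effect; nearly all actives have a fitted effect of over 55% in size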
Target sequence (P08659 whole entry, looked up): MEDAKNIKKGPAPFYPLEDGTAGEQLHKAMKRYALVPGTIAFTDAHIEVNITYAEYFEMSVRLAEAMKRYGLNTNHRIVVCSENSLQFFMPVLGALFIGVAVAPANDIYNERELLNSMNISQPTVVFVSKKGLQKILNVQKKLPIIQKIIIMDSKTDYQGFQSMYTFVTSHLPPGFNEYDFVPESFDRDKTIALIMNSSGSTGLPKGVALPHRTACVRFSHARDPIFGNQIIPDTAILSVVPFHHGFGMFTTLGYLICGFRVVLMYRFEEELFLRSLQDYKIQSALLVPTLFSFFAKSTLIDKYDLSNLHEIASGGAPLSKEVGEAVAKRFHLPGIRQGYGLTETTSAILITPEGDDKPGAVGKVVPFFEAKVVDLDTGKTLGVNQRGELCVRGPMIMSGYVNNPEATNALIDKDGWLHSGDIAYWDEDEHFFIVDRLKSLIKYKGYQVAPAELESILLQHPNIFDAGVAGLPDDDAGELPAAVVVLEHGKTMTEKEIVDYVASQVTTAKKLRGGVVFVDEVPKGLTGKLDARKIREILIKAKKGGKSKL
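Purified P. pyralis luciferase, 10 nM final, with Km-level 10 uM D-luciferin and 10 uM ATP in 50 mM Tris acetate pH 7.5, 10 mM Mg acetate, 0.01% Tween-20, 0.05% BSA; 6-point qHTS titration about 60 µM downward; luminescence read.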
ELG1 genotoxic: genotoxicity induction in ELG1-luciferase HEK293T cells | HEK293T ELG1-luciferase reporter, luminescence, 16 h | Potency, µM (highest dose often 46 µM), for the others: top-dose activity change, positive = activation, hits mostly activators | AID 504466 | actives 1.3% (n = 330,000); further: % of control where 0% means no effect; nearly all actives have a fitted effect of over 60% in size
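Quantitative HTS format in 1536-well plates. HEK293T ELG1-luciferase reporter cells receive test compound and are incubated 16 hr at 37 °C, 5% CO2; ONE-Glo added, 30 min room temperature, then luminescence read.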
ELG1 repair inh: ELG1-dependent DNA repair inhibition | HEK293T ELG1-luciferase reporter, luminescence, 16 h; DNA damage induced by 5-fluorouridine | Potency, µM (doses to about 46.1 µM), for the others: at the highest dose activity change, negative = inhibition, hits mostly inhibitors | actives 2.3% (n = 330,000); further: on the % scale 0 is the no-effect control and ±100 the full control effect; nearly all actives have a fitted effect of over 55% in size
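HEK293T cells expressing luciferase-tagged ELG1 (2,000/well) received 5-Fluorouridine plus compound or DMSO for 16 hr at 37 °C. Luciferase was read by ONE-Glo luminescence after 30 min at room temperature.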
SMN2 splice up: enhancers of SMN2 splice variant expression; HEK293 SMN2-luciferase splicing reporter, luminescence, 30-36 h; Potency, µM (series often up to 46.1 µM), for inactives: top-dose activity change, positive = activation, usual class: activators; actives 2.8% (n = 210,000); further: % of control where 0% means no effect; nearly all actives have a fitted effect of over 55% in size
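HEK293 cells carry an SMN2 minigene-luciferase reporter in which exon 7 inclusion puts luciferase in frame. Cells were seeded at 2000 cells/well, attached for 10-12 hours, then exposed to compounds for 30-36 hours at 37C before ONE-Glo luminescence.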
NPC1 promoter act: activates the NPC1 promoter; AID 485313; actives 2.4% (n = 320,000); Potency, µM (titrated, usually from 9.22 µM), for the others: at the top dose activation, most hits filed as activators; Huh7 NPC1 promoter luciferase reporter, 24 h; further: % of control where 0% means no effect; nearly all actives have a fitted effect of over 60% in size
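Cells: Huh7 expressing luciferase under the NPC1 promoter, 1500/well. Seeded 2 h, compound added, incubated 24 h at 37 °C. Luciferase reagent, 10 min ambient, then luminescence.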
Rab9 promoter act: activators of Rab9 promoter. Huh7 Rab9 promoter-luciferase reporter, luminescence, 24 h. Potency, µM (series often up to 9.22 µM), for inactives: at the top dose activation, negative = inhibition, most hits filed as activators. actives 2.8% (n = 320,000). AID 485297; further: % of control where 0% means no effect; nearly all actives have a fitted effect of over 60% in size
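Steps: seed 1500 Huh7 Rab9-luc cells per well, rest 2 h at 37 °C; add compound in DMSO; incubate 24 h; add luciferase reagent, 10 min ambient; read luminescence.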
* = called active by the depositor; u = inconclusive; x = no result given. The call rests on the fitted dose curve; in most records, active means well fitted curve in the direction sought with a large enough effect; inconclusive means small, poorly fitted or top-dose-only effect, or another doubt; inactive means no such curve, though single readings can be large; an effect the other way counts as inactive or inconclusive. Potency means the concentration at half of the fitted maximal effect.

SMILES	FLuc counter	ELG1 genotoxic	ELG1 repair inh	SMN2 splice up	NPC1 promoter act	Rab9 promoter act
CC(C)c1ccc2oc3nc(N)c(C(=O)O)cc3c(=O)c2c1	0.43µM*	x	x	x	0.32µM*	0.5µM*
Fc1ccccc1CSc1nnc(-c2cccnc2)o1	17µM*	u	u	u	4µM*	3.2µM*
COc1cc(NS(=O)(=O)c2ccc(C)cc2)ccc1-n1cnnn1	1%	u	5%	-11%	-3%	7%
Cc1cccnc1NC(=O)Nc1ccccc1	11µM*	u	u	x	u	4µM*
CCOc1ccccc1OCCCOc1ccc([N+](=O)[O-])cc1Cl	9.5µM*	0%	u	-23%	-4%	0%
Cc1cc(Cl)ccc1N(CC(=O)NCCSCc1ccco1)S(C)(=O)=O	-2%	0%	12%	x	-8%	-8%
O=C1/C(=C/c2ccc([N+](=O)[O-])cc2)Oc2cc(O)ccc21	4.8µM*	0%	u	x	23%	-4%
COc1ccc2oc(C(=O)Nc3nnc(C)s3)c(C)c2c1	0.6µM*	3.3µM*	u	x	u	0.71µM*
CC(C)Cn1c(-c2ccc(C#N)cc2)nc2c1c(=O)[nH]c(=O)n2CC(C)C	-2%	0%	7%	9%	-6%	7%
CC(C)(C)C(=O)NC(=S)NNC(=O)C(c1ccccc1)c1ccccc1	-2%	10%	-11%	-73%	-8%	-11%
CC1CCCCN1S(=O)(=O)c1ccc(C(=O)Nc2sccc2C(N)=O)cc1 (stereo unspecified)	21µM*	u	-21%	20µM*	u	u
Cc1ccc(Cl)c(NC(=O)COC(=O)c2ccccc2C(=O)c2ccc(Cl)c([N+](=O)[O-])c2)c1Cl	3%	-16%	18µM*	-109%	-22%	-16%
Cc1ccc(S(=O)(=O)c2c(C)cc(-c3ccccc3)[nH]c2=O)cc1	2%	-2%	-15%	-5%	-4%	4%
COc1ccc(O)c(/C=N/N=C2/C(=O)Nc3ccccc32)c1	4.8µM*	5%	u	-4%	-2%	1%
Cc1cccnc1NC(=O)c1ccc(S(=O)(=O)N2CCCCCC2)cc1	0%	-1%	1%	x	2%	5%
CCn1cc(SCC(=O)N2CCOCC2)c2ccccc21	u	18µM*	u	u	u	u
O=C(c1cccc(OCc2ccccc2)c1)N1CCOCC1	-8%	8%	28%	17%	6%	3%
O=C(Nc1ccon1)c1cc2c(s1)CCCC2	3µM*	1.3µM*	u	6.3µM*	1.4µM*	1.1µM*
Cc1cc(NC(=O)CSc2ccccn2)cc(NC(=O)CSc2ccccn2)c1	4%	-7%	-4%	x	0%	5%
CCOc1ncccc1C(=O)OCC(=O)c1ccc(OC)c(OC)c1	-6%	4%	4%	-7%	-3%	1%
Cc1onc(-c2ccccc2)c1C(=O)Nc1ccc2c(c1)OCCO2	-3%	2%	-3%	-13%	0%	4%
Cc1cc(S(=O)(=O)Nc2cc3c(cc2NCc2ccccc2)n(C)c(=O)n3C)ccc1F	24µM*	x	x	10µM*	x	x
CCOC(=O)C1CCCN(C(=O)c2ccc3oc(CCc4ccccc4)nc3c2)C1 (stereo unspecified)	13µM*	12%	u	x	u	30%
Nc1cc(=O)[nH]c(SCC(=O)Nc2ccc(Cl)c(Cl)c2)n1	0%	3%	14%	-1%	-2%	-11%
COc1ccc(C(C(=O)NC(C)C)N(C(=O)CCC(=O)Nc2nccs2)c2ccccc2F)cc1 (stereo unspecified)	5%	-3%	8%	x	-8%	-10%
COc1cc2ncnc(NCCCN3CCOCC3)c2cc1OC	0%	4%	11%	x	-4%	-2%

High-throughput results deposited in PubChem BioAssay by National Center for Advancing Translational Sciences (NCATS).
